PubChem BioAssay
Activity calls are given as the source filed them. Unless noted, the rule behind the calls is not given here.

How the values were obtained:
[1] = A549 cell viability effects, profiling panel, calcein-AM fluorescence, 48 h, basal (AID 1162); conditions: higher = more signal; note: test concentration not given here
[2] = adipocyte viability effects, profiling panel, cell-based, 3T3-L1 adipocytes, calcein-AM fluorescence, 48 h, basal (AID 1163); conditions: 3T3-L1 adipocytes viability, higher = more signal; note: test concentration not given here
[3] = HepG2 cell viability effects, profiling panel, calcein-AM fluorescence, 48 h, basal (AID 1164); conditions: higher = more signal; note: test concentration not given here
[4] = MM1S cell viability effects, profiling panel, calcein-AM fluorescence, 48 h, basal (AID 1165); conditions: higher = more signal;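 note: viability of MM1S multiple myeloma cells under basal unstimulated conditions; test concentration not given here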
[5] = basal RPMI8226 viability, no added stimulus, profiling panel, cell-based, calcein-AM fluorescence, 48 h, PK04 Diversity Set (AID 1166); conditions: RPMI8226 myeloma viability, higher = more signal;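 note: cells grown under basal conditions without added stimulus; test concentration not given here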
[6] = basal HepG2 mitochondrial membrane potential changes, profiling panel, cell-based, JC-1 fluorescence, 24 h, 100 nL compound (AID 1167); conditions: higher = more signal; note: test concentration not given here
[7] = basal 3T3-L1 adipocyte mitochondrial potential changes, profiling panel, cell-based, JC-1 fluorescence, 3T3-L1 adipocytes, 24 h, 100 nL compound (AID 1168); conditions: JC-1 mitochondrial fluorescence, higher = more signal, called active from +8 up or from −8 down; note: test concentration not given here
[8] = basal RPMI8226 mitochondrial membrane potential changes, profiling panel, cell-based, JC-1 fluorescence, 24 h, 100 nL compound (AID 1169); conditions: RPMI8226 myeloma, JC-1 mitochondrial potential fluorescence, higher = more signal; note: test concentration not given here
[9] = basal MM1S mitochondrial membrane potential changes, profiling panel, cell-based, JC-1 fluorescence, 24 h, 100 nL compound (AID 1170); conditions: higher = more signal; note: test concentration not given here
[10] = A549 lung cancer cell viability effects, profiling panel, resazurin fluorescence, 24 h, PK04 Diversity Set (AID 1171); conditions: higher = more signal, called active from +8 up or from −8 down; note: test concentration not given here
[11] = HepG2 liver cancer cell viability effects, profiling panel, resazurin fluorescence, 24 h, PK04 Diversity Set (AID 1172); conditions: higher = more signal; note: test concentration not given here
[12] = basal S. cerevisiae growth modulation, no modifier, primary screen, OD600, strain BY4716, 24 h, basal condition (AID 1173); conditions: OD600, 24 h, higher = more signal, called active from +8 up or from −8 down
[13] = MM1S myeloma cell viability, profiling panel, resazurin fluorescence, basal, 24 h, PK04 Diversity Set (AID 1174); conditions: higher = more signal, called active from +8 up or from −8 down;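 note: MM1S multiple myeloma cell line; test concentration not given here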
[14] = target: Dihydroorotate dehydrogenase (quinone), mitochondrial (Plasmodium falciparum (isolate 3D7)) (UniProt Q08210); experiment: PfDHODH enzyme inhibitors, primary screen, biochemical, C-terminal His tag, absorbance 600 nm (AID 1175); conditions: DCIP absorbance 600 nm, higher = more signal, called active from +8 up or from −8 down;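 note: recombinant parasite enzyme with a five histidine tag at its C terminus; test concentration not given here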
Sequence of Dihydroorotate dehydrogenase (quinone), mitochondrial (Plasmodium falciparum (isolate 3D7)) (Q08210 whole entry, looked up): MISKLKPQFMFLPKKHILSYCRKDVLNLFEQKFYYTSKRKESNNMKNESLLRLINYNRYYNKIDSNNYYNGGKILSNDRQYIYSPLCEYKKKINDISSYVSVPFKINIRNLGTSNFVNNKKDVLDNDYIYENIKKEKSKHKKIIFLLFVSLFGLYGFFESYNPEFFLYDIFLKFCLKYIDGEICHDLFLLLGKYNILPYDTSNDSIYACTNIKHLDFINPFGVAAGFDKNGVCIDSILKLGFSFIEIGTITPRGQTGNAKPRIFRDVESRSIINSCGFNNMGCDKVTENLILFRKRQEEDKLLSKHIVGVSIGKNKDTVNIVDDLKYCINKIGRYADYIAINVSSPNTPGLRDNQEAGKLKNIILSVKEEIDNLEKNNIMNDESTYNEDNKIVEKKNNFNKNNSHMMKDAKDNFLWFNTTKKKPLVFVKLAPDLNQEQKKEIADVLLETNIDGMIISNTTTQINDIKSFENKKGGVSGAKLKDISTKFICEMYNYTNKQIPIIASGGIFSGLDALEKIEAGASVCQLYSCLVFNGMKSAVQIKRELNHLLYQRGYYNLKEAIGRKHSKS

[15] = P. aeruginosa biofilm formation inhibitors, primary screen, strain PAO1, LB-PBS medium, absorbance 600 nm (AID 1176); note: test concentration not given here; conditions: P. aeruginosa PAO1 growth/biofilm, A600, 12 h; higher = more signal
[16] = S. cerevisiae RM11-1a growth modifiers, primary screen, strain RM11-1a, OD600, basal, 24 h (AID 1177); conditions: OD600, 24 h, higher = more signal, called active from +8 up or from −8 down;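 note: cultures grown under basal conditions with no added stressor; test concentration not given here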
[17] = E. coli acrAB mutant growth effects, primary screen, E. coli filamentation inducers, strain DRC39, OD650, 24 h (AID 1178); conditions: higher = more signal, called active from +8 up or from −8 down;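 note: growth measured as culture turbidity by optical density at 650 nm; test concentration not given here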
[18] = E. coli acrAB mutant growth effects, primary screen, E. coli filamentation inducers, strain DRC39, OD650, 48 h (AID 1179);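 note: screen aims at cell division blockers that make cells filament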; conditions: E. coli DRC39 delta-acrAB growth, higher = more signal, called active from +8 up or from −8 down
[19] = RPMI8226 myeloma cell viability, profiling panel, resazurin fluorescence, basal, 24 h, PK04 Diversity Set (AID 1180); conditions: higher = more signal;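 note: RPMI8826 multiple myeloma cell line at 5000 cells per well; test concentration not given here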
[20] = target: E3 ubiquitin-protein ligase XIAP (Homo sapiens) (UniProt P98170); experiment: XIAP binders, primary screen, biophysical, small-molecule microarray, fluorescence 635 nm (AID 1181); conditions: small-molecule microarray binding, higher = more signal;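 note: score merges 667 nm emission and signal to noise over triplicate slides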
Sequence of E3 ubiquitin-protein ligase XIAP (Homo sapiens) (P98170 whole entry, looked up): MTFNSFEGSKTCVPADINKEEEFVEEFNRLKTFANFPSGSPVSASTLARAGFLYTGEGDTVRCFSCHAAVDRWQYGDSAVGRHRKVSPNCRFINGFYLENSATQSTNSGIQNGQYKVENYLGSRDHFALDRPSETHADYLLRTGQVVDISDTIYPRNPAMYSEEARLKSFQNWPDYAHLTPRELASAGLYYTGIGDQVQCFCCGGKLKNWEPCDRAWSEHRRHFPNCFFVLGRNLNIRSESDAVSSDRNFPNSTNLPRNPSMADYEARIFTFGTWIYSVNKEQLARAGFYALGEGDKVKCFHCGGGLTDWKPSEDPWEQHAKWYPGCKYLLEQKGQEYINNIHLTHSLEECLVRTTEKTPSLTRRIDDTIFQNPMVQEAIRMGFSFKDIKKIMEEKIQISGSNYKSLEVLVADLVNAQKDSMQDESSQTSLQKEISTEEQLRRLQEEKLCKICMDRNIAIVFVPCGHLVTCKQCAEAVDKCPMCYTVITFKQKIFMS

SMILES | z-score [1] | z-score [2] | z-score [3] | z-score [4] | z-score [5] | z-score [6] | z-score [7] | z-score [8] | z-score [9] | z-score [10] | z-score [11] | z-score [12] | z-score [13] | composite z-score [14] | z-score [15] | z-score [16] | z-score [17] | z-score [18] | z-score [19] | composite z-score [20]
O=C1NC(=O)C2C1C=CC(C(O)CCc1ccccc1)N2Nc1ccccn1 (stereo not given) | -1.58 | 0.0058 | 1.23 | 0.87 | 1.02 | -0.149 | -0.382 (inactive) | 0.282 | 0.228 | -1.72 (inactive) | -0.875 | 0.725 (inactive) | -0.871 (inactive) | -0.505 (inactive) | 1.65 (inactive) | -1.07 (inactive) | 0.696 (inactive) | 1.07 (inactive) | -0.717 | 0.107
COCCOC(=O)N1C(=O)[C@@]2(c3cc(C#CC4(O)CCCCCC4)ccc31)[C@H](C(=O)NC[C@H](O)c1ccccc1)[C@H]1C(=O)O[C@H](c3ccccc3)[C@H](c3ccccc3)N1[C@@H]2c1ccc(OCCO)cc1 | -0.248 | 0.504 | -0.466 | -1.16 | -1.91 | -1.64 | 1 (inactive) | -1.01 | -1.19 | 0.365 (inactive) | 1.49 | 0.385 (inactive) | -0.909 (inactive) | -1.38 (inactive) | 1.05 (inactive) | 2.73 (inactive) | 0.608 (inactive) | 0.187 (inactive) | 0.0705 | 0.643
CCOC(=O)C1=CC[C@@H](c2ccccc2)N(S(=O)(=O)c2ccc(C)cc2)[C@H]1C=C(C)C | -1.36 | -1.2 | -1.01 | -1.33 | -0.89 | 4.57 | -0.638 (inactive) | -1.01 | -1.79 | 1.26 (inactive) | 0.576 | 2.78 (inactive) | -0.85 (inactive) | 0.274 (inactive) | 0.229 (inactive) | 1.65 (inactive) | -0.147 (inactive) | 0.449 (inactive) | -2.1 | 0.394
C=CCC(OC(C)=O)[C@@H]1[C@@H](N(Cc2cccc3ccccc23)C(=O)Cc2ccc(F)cc2)c2cc(OCCCO)ccc2N1C(=O)Cc1ccc(OC)cc1 (stereo not given in full) | 1.34 | 1.88 | 0.99 | 0.827 | 0.762 | 2.26 | 0.527 (inactive) | 0.183 | -0.0319 | 0.641 (inactive) | 0.303 | -1.61 (inactive) | 0.738 (inactive) | -0.83 (inactive) | -0.206 (inactive) | -1.16 (inactive) | 0.248 (inactive) | 0.927 (inactive) | 1.01 | -0.01
C=C(/C(=C/C[C@@H](OC(C)=O)c1ccccc1OCCO)c1cnc2ccccc2c1)C(C)C | -0.0635 | 2.39 | -0.795 | -2.36 | -1.45 | 0.517 | -1.27 (inactive) | -0.0844 | 1.74 | -0.945 (inactive) | -1 | -1.34 (inactive) | -0.601 (inactive) | -5.68 (inactive) | 0.108 (inactive) | 0.29 (inactive) | -0.997 (inactive) | -0.667 (inactive) | -0.267 | -0.102
COC(=O)C(CC#Cc1ccc2c(c1)[C@]1(C(=O)N2)[C@H](c2ccccc2OCCO)N2[C@H](c3ccccc3)[C@H](c3ccccc3)OC(=O)[C@H]2[C@@H]1C(=O)Nc1nc2ccccc2s1)C(=O)OC | 0.689 | 1.15 | 0.755 | -3.33 | -1.74 | -2.74 | -0.00705 (inactive) | -0.905 | -0.548 | -0.203 (inactive) | -0.449 | 1.4 (inactive) | 0.699 (inactive) | -8 (inactive) | 3.7 (inactive) | 2.33 (inactive) | -0.0715 (inactive) | 0.172 (inactive) | 1.05 | 0.0264
C[N+](C)(C)CCCCCCNC(=O)[C@H]1C[C@H]2C(=O)N3CCC[C@H]3C(=O)N2[C@H]1c1cccc(OCCO)c1 | -0.538 | -1.25 | -0.684 | 0.429 | 0.512 | -1.68 | -0.416 (inactive) | -0.173 | -0.167 | 0.558 (inactive) | 0.473 | -0.187 (inactive) | -0.41 (inactive) | -0.788 (inactive) | -0.13 (inactive) | -0.637 (inactive) | 0.12 (inactive) | -0.271 (inactive) | -0.767 | 0.135
CN(C)C(=O)[C@@]1(CCC(=O)OC(C)(C)C)N=C(c2ccc(OCCCO)cc2)O[C@H]1c1ccccc1N=[N+]=[N-] | 0.186 | 0.727 | -0.34 | -0.956 | 0.0691 | 1.45 | -0.371 (inactive) | -0.432 | -0.0283 | 0.966 (inactive) | 0.506 | 0.314 (inactive) | -1.36 (inactive) | 0.645 (inactive) | 1.35 (inactive) | 1.98 (inactive) | 0.306 (inactive) | -0.264 (inactive) | -0.839 | 0.0428
